Active and inactive are the calls of the source.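 Rule for the calls: active = compounds whose cell count with miR-34 switched on is under 0.7 times the count with it off; inactive = the rest.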

The first experiment can be described thus: sensitizers of A549 cells to miR-34 induction, primary screen, imaging, A549 dox-inducible miR-34, nuclei and caspase counts (AID 1347080). Note: test concentration not given here. To be noted: A549 miR-34 inducible, Hoechst nuclei count, 48 h; stronger effect = lower value; cell number ratio, induced over uninduced.
With `CCNc1nc2c(ncn2[C@H]2C[C@H](O)[C@@H](CO)O2)c(=O)[nH]1`, the fold change was 0.97 (inactive).

Consider `CC(=O)O[C@H]1Cc2ccccc2N(C(N)=O)c2ccccc21`, for which the fold change is 0.953 (inactive).

Turning to `COc1ccc(-c2cc3ncc(C)n3c(Nc3ncccc3C(N)=O)n2)cc1OC`, the fold change was 0.944 (inactive).

As for `COc1ccc2c(c1)CCC1C2CC[C@@]2(C)C1CC[C@@H]2NCCCCCCN1C(=O)CCC1=O` (stereo partly drawn), the fold change is 1.08 (inactive).

With `O=C(c1ccc(Cl)cc1)N1CCN(c2ccc([N+](=O)[O-])c3ncccc23)CC1`, the fold change was 0.912 (inactive).

As for `Cc1cc(Cn2cnc3c2C[C@@H](C(=O)O)N(C(=O)C(c2ccccc2)c2ccccc2)C3)ccc1N`, the fold change is 1.01 (inactive).

In the case of `c1ccc2c(c1)CCC[C@H]2Nc1nc2ccccc2[nH]1`, the fold change was 1.09 (inactive).

`Clc1ccc(N2CCN(Cc3cc4ccccn4n3)CC2)cc1`: the fold change was 1.01 (inactive).

For `Cn1ncc(S(=O)(=O)Cc2ccccc2)c(Br)c1=O`, the fold change is 1.14 (inactive).

For the compound `O=c1ccc2c(OCCCCc3ccccc3)c3ccoc3cc2o1`, the fold change was 1.08 (inactive).

Take `O=c1cc(-c2ccccc2F)[nH]c2cc3c(cc12)OCO3`: the fold change is 1.11 (inactive).

`O=C(CCCCCN1CCN(c2ccccc2-c2ccccc2)CC1)NC1CCCc2ccccc21` (stereo not drawn): the fold change is 1.17 (inactive).

Regarding `COc1cc(C(O)CO)ccc1O` (stereo not drawn), the fold change was 0.99 (inactive).

As for `Brc1c(Br)c(Br)c2[nH]cnc2c1Br`, the fold change was 1.11 (inactive).

For the compound `OCC1O[C@H]([S-])[C@@H](O)C(O)[C@@H]1O.[Au+]` (stereo partly drawn), the fold change is 0.895 (inactive).

As for `Clc1nccc2c1ccc1ccccc12`, the fold change was 1.47 (inactive).

Turning to `CN(C)CCCc1cc(C(=O)Nc2ccc(-c3ccncc3)cc2)ccc1O`, the fold change was 1 (inactive).

Turning to `N[C@H](CCCP(=O)(O)O)C(=O)O`, the fold change was 0.903 (inactive).

Regarding `Oc1ccc(/C=C/c2ccc(/C=C/c3ccc(O)cc3)c(Br)c2)cc1`, the fold change is 1.33 (inactive).

As for `CC[n+]1c(/C=C/C=C2/N(C)c3ccccc3C2(C)C)sc2ccccc21`, the fold change was 1.18 (inactive).

For `C=C1C[C@@]23CC[C@H]4[C@@](C)(CCC[C@@]4(C)C(=O)OC4OC(CO)C(O)C(O)C4O)[C@@H]2CC[C@]1(OC1OC(CO)C(O)C(O)C1OC1OC(CO)C(O)C(O)C1O)C3` (stereo partly drawn), the fold change is 1.06 (inactive).

For `CCCCC#Cc1nc(NC)c2ncn([C@@H]3O[C@H](CO)C(O)[C@@H]3O)c2n1` (stereo partly drawn), the fold change was 1.02 (inactive).

Regarding `CC(=O)/C=C1\C(=O)N(C)c2ccccc21`, the fold change was 0.98 (inactive).

Turning to `COc1cc(N)c(Cl)cc1C(=O)OCCN1CCCCC1`, the fold change is 1.11 (inactive).

As to `CN(CC[C@@H](Oc1ccc(C(F)(F)F)cc1)c1ccccc1)CC(=O)O`, the fold change was 1.05 (inactive).

As to `O=c1[nH]c(=S)[nH]c(-c2ccccc2)c1Cc1c(O)ccc2ccccc12`, the fold change was 0.946 (inactive).

`Nc1nc2c(ncn2[C@@H]2O[C@H](CO)[C@@H](O)[C@@H]2O)c(=O)[nH]1`: the fold change is 0.934 (inactive).

`COc1ccc(/C=C2\COc3ccc(C)cc3C2=O)cc1O`: the fold change was 1.16 (inactive).

On to `Cc1cc2c(cc1Cl)N(C(=O)Nc1ccc(Oc3cccnc3C)nc1)CC2`, for which the fold change is 0.93 (inactive).

On to `CN1Cc2sccc2C(c2ccc(O)c(O)c2)C1` (stereo not drawn), for which the fold change was 1.06 (inactive).

Take `Nc1ccc(-c2ccc3ccccc3n2)cc1`: the fold change is 1.1 (inactive).

In the case of `CC(C)c1cccc(C(C)C)c1N1C(=O)c2ccc(O)cc2C1=O`, the fold change is 1.39 (inactive).

Turning to `C=C1C[C@@]23CC[C@H]4[C@@](C)(CCC[C@@]4(C)C(=O)O)[C@@H]2CC[C@]1(O)C3`, the fold change is 0.931 (inactive).

Turning to `O=C1/C(=C/c2ccsc2)CC/C1=C\c1cccs1`, the fold change is 0.99 (inactive).

In the case of `Nc1nc(OCC2CCCCC2)c2[nH]cnc2n1`, the fold change was 1.47 (inactive).

Regarding `CCCC(CCC)C(=O)OC1CC2CCC(C1)[N+]2(C)C` (stereo not drawn), the fold change was 0.959 (inactive).

Take `CSc1ccccc1N1CCN(CCCCCC(=O)NC2CCCc3ccccc32)CC1` (stereo not drawn): the fold change was 0.986 (inactive).

For the compound `Cc1cc2c(cc1Cl)N(C(=O)Nc1ccnc3ccccc13)CC2`, the fold change is 1.12 (inactive).

With `NC[C@@H]1O[C@H](c2ccccc2)Cc2c1ccc(O)c2O`, the fold change is 0.966 (inactive).

The same experiment, now with this note: A549 miR-34 inducible, Hoechst nuclei count, 48 h; measured here: relative caspase fold change +Dox/-Dox.
Consider `CCNc1nc2c(ncn2[C@H]2C[C@H](O)[C@@H](CO)O2)c(=O)[nH]1`, for which the fold change came to 1.78.

For `CC(=O)O[C@H]1Cc2ccccc2N(C(N)=O)c2ccccc21`, the fold change came out at 1.06.

For the compound `COc1ccc(-c2cc3ncc(C)n3c(Nc3ncccc3C(N)=O)n2)cc1OC`, the fold change was 1.3.

As to `COc1ccc2c(c1)CCC1C2CC[C@@]2(C)C1CC[C@@H]2NCCCCCCN1C(=O)CCC1=O` (stereo partly drawn), the fold change stood at 0.876.

With `O=C(c1ccc(Cl)cc1)N1CCN(c2ccc([N+](=O)[O-])c3ncccc23)CC1`, the fold change came to 1.42.

Regarding `Cc1cc(Cn2cnc3c2C[C@@H](C(=O)O)N(C(=O)C(c2ccccc2)c2ccccc2)C3)ccc1N`, the fold change was determined as 2.03.

`c1ccc2c(c1)CCC[C@H]2Nc1nc2ccccc2[nH]1`: the fold change worked out at 0.557.

As to `Clc1ccc(N2CCN(Cc3cc4ccccn4n3)CC2)cc1`, the fold change came out at 1.14.

For the compound `Cn1ncc(S(=O)(=O)Cc2ccccc2)c(Br)c1=O`, the fold change was 1.46.

For the compound `O=c1ccc2c(OCCCCc3ccccc3)c3ccoc3cc2o1`, the fold change is 1.92.

Take `O=c1cc(-c2ccccc2F)[nH]c2cc3c(cc12)OCO3`: the fold change was 0.744.

For `O=C(CCCCCN1CCN(c2ccccc2-c2ccccc2)CC1)NC1CCCc2ccccc21` (stereo not drawn), the fold change was 1.11.

As for `COc1cc(C(O)CO)ccc1O` (stereo not drawn), the fold change is 1.37.

Consider `Brc1c(Br)c(Br)c2[nH]cnc2c1Br`, for which the fold change amounted to 2.37.

For `OCC1O[C@H]([S-])[C@@H](O)C(O)[C@@H]1O.[Au+]` (stereo partly drawn), the fold change is 0.924.

Take `Clc1nccc2c1ccc1ccccc12`: the fold change was determined as 1.16.

Consider `CN(C)CCCc1cc(C(=O)Nc2ccc(-c3ccncc3)cc2)ccc1O`, for which the fold change was determined as 1.13.

As for `N[C@H](CCCP(=O)(O)O)C(=O)O`, the fold change came to 1.61.

For the compound `Oc1ccc(/C=C/c2ccc(/C=C/c3ccc(O)cc3)c(Br)c2)cc1`, the fold change was 1.11.

Regarding `CC[n+]1c(/C=C/C=C2/N(C)c3ccccc3C2(C)C)sc2ccccc21`, the fold change came out at 0.865.

Turning to `C=C1C[C@@]23CC[C@H]4[C@@](C)(CCC[C@@]4(C)C(=O)OC4OC(CO)C(O)C(O)C4O)[C@@H]2CC[C@]1(OC1OC(CO)C(O)C(O)C1OC1OC(CO)C(O)C(O)C1O)C3` (stereo partly drawn), the fold change turned out to be 0.521.

In the case of `CCCCC#Cc1nc(NC)c2ncn([C@@H]3O[C@H](CO)C(O)[C@@H]3O)c2n1` (stereo partly drawn), the fold change turned out to be 2.24.

For the compound `CC(=O)/C=C1\C(=O)N(C)c2ccccc21`, the fold change was found to be 1.31.

Turning to `COc1cc(N)c(Cl)cc1C(=O)OCCN1CCCCC1`, the fold change was 1.42.

For `CN(CC[C@@H](Oc1ccc(C(F)(F)F)cc1)c1ccccc1)CC(=O)O`, the fold change was found to be 2.04.

In the case of `O=c1[nH]c(=S)[nH]c(-c2ccccc2)c1Cc1c(O)ccc2ccccc12`, the fold change was determined as 1.58.

`Nc1nc2c(ncn2[C@@H]2O[C@H](CO)[C@@H](O)[C@@H]2O)c(=O)[nH]1`: the fold change is 1.54.

As to `COc1ccc(/C=C2\COc3ccc(C)cc3C2=O)cc1O`, the fold change was found to be 2.59.

With `Cc1cc2c(cc1Cl)N(C(=O)Nc1ccc(Oc3cccnc3C)nc1)CC2`, the fold change stood at 1.1.

On to `CN1Cc2sccc2C(c2ccc(O)c(O)c2)C1` (stereo not drawn), for which the fold change amounted to 2.13.

Turning to `Nc1ccc(-c2ccc3ccccc3n2)cc1`, the fold change was 1.06.

Consider `CC(C)c1cccc(C(C)C)c1N1C(=O)c2ccc(O)cc2C1=O`, for which the fold change worked out at 0.841.

On to `C=C1C[C@@]23CC[C@H]4[C@@](C)(CCC[C@@]4(C)C(=O)O)[C@@H]2CC[C@]1(O)C3`, for which the fold change amounted to 1.06.

As for `O=C1/C(=C/c2ccsc2)CC/C1=C\c1cccs1`, the fold change worked out at 1.31.

On to `Nc1nc(OCC2CCCCC2)c2[nH]cnc2n1`, for which the fold change was 1.19.

As to `CCCC(CCC)C(=O)OC1CC2CCC(C1)[N+]2(C)C` (stereo not drawn), the fold change was 1.54.

As for `CSc1ccccc1N1CCN(CCCCCC(=O)NC2CCCc3ccccc32)CC1` (stereo not drawn), the fold change was 1.19.

For `Cc1cc2c(cc1Cl)N(C(=O)Nc1ccnc3ccccc13)CC2`, the fold change amounted to 1.03.

For the compound `NC[C@@H]1O[C@H](c2ccccc2)Cc2c1ccc(O)c2O`, the fold change is 1.26.

The values are drawn from PubChem BioAssay.
